# Assay results from PubChem BioAssay AID686979 (National Center for Advancing Translational Sciences (NCATS), 2013).
# Among all 420,000 compounds or so, about 50,000 (12%) were called active. About 26% were inconclusive and are not listed. The call rests on the fitted dose curve; in most records, active means well fitted inhibition curve with a large enough effect; inconclusive means small, poorly fitted or top-dose-only effect; inactive means flat fitted curve, though single readings scatter. Shown is part of a subset that was picked to be rich in actives.
# Test: qHTS for Inhibitors of human tyrosyl-DNA phosphodiesterase 1 (TDP1): qHTS in cells in presence of CPT; further: nearly all actives have a fitted effect of over 55% in size
# Settings: chicken DT40 Tdp1-/-;hTDP1 cells + 20 nM CPT, ATP luminescence, 48 h; series mostly up to 46.2 µM; activity change, negative = growth inhibition: at the top concentration
# How it was run: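 Chicken DT40 Tdp1-/- cells complemented with human TDP1, 400 cells/well, exposed to compounds plus 20 nM camptothecin for at least 48 h at 37 C; viability read as ATP content by CellTiter-Glo luminescence.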
# On the % scale 0 is the no-effect control and ±100 the full control effect; potency means the concentration at half of the fitted maximal effect.
Compound,"activity change, negative = growth inhibition",Potency
Cc1sc2ncn(CC(=O)NCCCC(=O)NCc3ccc(F)cc3)c(=O)c2c1C,–,inactive
O=C(c1cn(-c2ccccc2)nc1-c1cc2ccccc2oc1=O)N1CCOCC1,7.05% (inactive),–
O=S(=O)(c1ccccc1)c1nc(-c2ccccc2F)oc1NCc1cccnc1,-2.08% (inactive),–
COc1ccccc1NC(=O)c1cc(N2C(=O)C3C4CCC(C4)C3C2=O)ccc1Cl (stereo not given),3.9% (inactive),–
O=C(O)c1ccc(/C=N/NC(=S)NCc2ccccc2)cc1,5.08% (inactive),–
CCNC(=O)CC1C(=O)N(c2ccc(F)cc2)C(=O)N1Cc1ccc(C)cc1 (stereo not given),-0.743% (inactive),–
C=CC(=O)c1ccc2ccccc2c1,–,2.91 µM (active)
COc1cc2ccccc2cc1C(=O)Nc1ccc(NC(=O)c2cccs2)cc1,–,20.6 µM (active)
CN1CCC(OC(=O)COc2ccc(Cl)cc2Cl)CC1,2.57% (inactive),–
COc1cccc(S(=O)(=O)NCc2ccc(C(=O)NCc3ccccn3)cc2)c1,–,0.92 µM (active)
Cc1ccccc1NC(=S)Nc1cccc([N+](=O)[O-])c1,-26% (inactive),–
CC1(C)N=C(N)NC(Nc2ccc(Cl)cc2)=N1,-13.1% (inactive),–
CCCCC(CCCC)c1ccc(C=Nc2ccc(/C=C/c3ccnc4ccccc34)cc2)cc1,–,17.8 µM (active)
COC(=O)c1ccc(NC(=O)CSc2nncn2-c2cccnc2)cc1,-9.04% (inactive),–
CCCCCc1c(-c2ccc(OC)c(OC)c2)ncn1CCc1ccccc1OC,–,2.31 µM (active)
COc1ccc(CNC(=O)C(NS(=O)(=O)c2cccc3nsnc23)C(C)C)cc1 (stereo not given),7.46% (inactive),–
CCc1cccc(C)c1Nc1c(-c2ccc(N(C)C)cc2)nc2ncccn12,–,10.3 µM (active)
Cc1cc(/C=C(/C#N)C(=O)Nc2ccc(Cl)cc2)c(C)n1-c1cccnc1,-22% (inactive),–
O=C(c1ccncc1)c1ccc([N+](=O)[O-])cc1,-28.2% (inactive),–
Cc1cccc(C(=O)Nc2ccc3c(c2)C(=O)N(CC(C)C)C3=O)c1,-28.1% (inactive),–
O=C(c1ccc2c(c1)C(=O)N(c1ccc(Cl)cc1)C2=O)N1CCN(c2ccccn2)CC1,-5.02% (inactive),–
Cc1ccc(CNC(=O)C2(C(F)(F)F)C/C(=C\Cc3ccccc3)CCCO2)o1 (stereo not given),–,16.4 µM (active)
CCCn1nc2cc(C(=O)NCc3ccccc3)ccc2c1OCC,-13.4% (inactive),–
Cc1ccc(C(=O)N/C(=C\c2cn(C)c3ccccc23)C(=O)N2CCN(C)CC2)cc1,-15.1% (inactive),–
COC(C[C@@H](O)C[C@@H](O)[C@H](C)OCc1ccccc1)OC,12.1% (inactive),–
Cc1cc(C(=O)Nc2c(C)n(C)n(-c3ccccc3)c2=O)cs1,-15% (inactive),–
Cc1cc(O)ccc1NC1=CC(=O)CC(C)(C)C1,-0.129% (inactive),–

Compound,"activity change, negative = growth inhibition",Potency
CCOc1ccc(-c2noc(CCC(=O)NC3CCCC3)n2)cc1OC,3.5% (inactive),–
CCc1nc2nc(C)c(NS(=O)(=O)c3ccc4c(c3)CCCC4)c(=O)n2[nH]1,-0.594% (inactive),–
CC(=O)c1cccc(NC(=O)C2CCCN2S(=O)(=O)c2cccc3nsnc23)c1 (stereo not given),9.59% (inactive),–
O=C(N/N=C\c1cc(Br)c(Br)o1)C1COc2ccccc2O1 (stereo not given),-8.29% (inactive),–
Cc1cccc(NS(=O)(=O)c2cc(Cl)ccc2Cl)n1,16.8% (inactive),–
Cc1cc(C)cc(NC(=O)CSc2nc3nccnc3c(=O)n2CCc2c[nH]c3ccccc23)c1,–,14.6 µM (active)
C[C@@H]1NS(=O)(=O)c2cc(Cl)ccc2O[C@@H]1c1ccccc1,-1.11% (inactive),–
CN1CCN(NC(=O)Nc2ccc(Br)cc2)CC1,-4.59% (inactive),–
Cc1ccc(C)c(N2CCN(Cc3nnc(-c4ccccc4)o3)CC2)c1,-20.2% (inactive),–
COCCNc1ncnc2ccc(-c3cccnc3)cc12,–,14.6 µM (active)
OC(c1ccc(Cl)cc1)C(CN1CCOCC1)c1ccccc1 (stereo not given),-26.3% (inactive),–
Cc1ccc(Cn2c(=O)n(Cc3nc(-c4ccccc4)no3)c(=O)c3cc4c(cc32)OCO4)cc1,-3.36% (inactive),–
O=C(CSc1nnc(-c2ccc([N+](=O)[O-])cc2)o1)Nc1ccccn1,-12.2% (inactive),–
CC1=C(C)CC(C(=O)NNC(=O)c2ccccc2O)C(C(=O)O)C1 (stereo not given),–,18.4 µM (active)
CCN(CC(=O)Nc1cc(Cl)ccc1C)C(=O)Cn1c(=O)cnc2ccccc21,18.2% (inactive),–
COc1ccc(NC(=O)C2C3CCC(O3)C2C(=O)O)cc1OC (stereo not given),-3.95% (inactive),–
CCN1CCN(c2cc(C)c3cc(NC(=O)c4cc(Cl)ccc4OC)ccc3n2)CC1,–,4.61 µM (active)
N#Cc1c(N)nc2c(c1N)CC(C(F)(F)F)O2 (stereo not given),0.681% (inactive),–
CC(C)CNC(=O)CC(c1ccccc1)c1c(O)ccc2ccccc12 (stereo not given),-19% (inactive),–
O=c1oc(/C=C/c2ccccc2)nc2ccccc12,-3.35% (inactive),–
CC1=C(c2ccc(C)c(C)c2)S(=O)(=O)NC1=NCc1ccccc1Cl,-16% (inactive),–
CCOc1ccc(C(=O)c2cn(Cc3ccc(F)cc3)c3ccc(F)cc3c2=O)cc1,–,18.4 µM (active)
Cc1c(-c2ccccc2)nc(N)c(C#N)c1-c1cccs1,2.19% (inactive),–
CCOC(=O)N1CCN(Cc2nnc(-c3ccccc3Cl)o2)CC1,-24.8% (inactive),–
Cc1ccc2oc(=O)c3cnn(CC(=O)N4CCN(c5cccc(Cl)c5)CC4)c3c2c1,-20.3% (inactive),–
O=C1N(Cc2ccccc2)c2ccc(Cl)cc2C1(O)c1c[nH]c2ccccc12 (stereo not given),–,23.1 µM (active)
Cc1ccc(-n2ncc3c(N4CCN(c5ccc(F)cc5)CC4)ncnc32)c(C)c1,–,11.6 µM (active)

Compound,"activity change, negative = growth inhibition",Potency
CCN(CC(=O)Nc1c(F)cccc1F)C(=O)c1ccc(-c2ccc(C(C)=O)cc2)o1,-25.2% (inactive),–
COc1ccccc1C(=O)Nc1nc2nc(-c3ccccc3)cc(=O)n2[nH]1,-23.3% (inactive),–
COc1ccc2cc(-c3nc(Cl)c4c5c(sc4n3)CC(C)CC5)c(=O)oc2c1 (stereo not given),3.95% (inactive),–
CCOC(=O)c1ccc(NC(=O)Cn2c(=O)cc(C)c3c(C)nn(-c4cccc(F)c4)c32)cc1,-0.48% (inactive),–
Cc1onc(-c2ccccc2)c1C(=O)N1CCN(S(=O)(=O)c2ccccc2C(F)(F)F)CC1,-3.88% (inactive),–
O=C(Nc1cccc(F)c1)N1CC2(CCN(C(=O)c3cnccn3)CC2)C1,1.43% (inactive),–
O=C(Cn1c(-c2cncs2)nc2ccccc21)NC1CCCC1,-0.366% (inactive),–
Cc1nn(-c2ccccc2)c(Cl)c1/C=C/C(=O)c1ccc(O)cc1,-22.8% (inactive),–
Cc1ccc(Nc2nc(N3CCOCC3)nc(N3CCOCC3)n2)cc1Cl,–,23.1 µM (active)
COc1ccc(C(=O)OCC(=O)Nc2ccc3[nH]c(=O)[nH]c3c2)c(OC)c1OC,9% (inactive),–
COc1cccc(OCC(=O)NCCS(=O)(=O)N2CCN(c3ccccc3)CC2)c1,-18.7% (inactive),–
Nc1nonc1-n1nnc(C(=O)N/N=C/c2ccc(Cl)cc2)c1-c1ccc2c(c1)OCO2,-20.4% (inactive),–
COc1cc(N=Cc2c(O)c3ccccc3oc2=O)c(OC)cc1Cl,-28.4% (inactive),–
O=C(CSc1ncccn1)NCCc1ccccc1,-27.8% (inactive),–
COC(=O)C(NS(=O)(=O)c1ccc(F)cc1)c1ccccc1 (stereo not given),-24.2% (inactive),–
Nc1nc(SCc2cccc(Br)c2)n[nH]1,-13.6% (inactive),–
CCN(CC)CCNC(=O)c1ccc(NC(=O)c2cc(-c3ccncc3)nc3ccccc23)cc1,–,14.6 µM (active)
Cc1cc(C)n2nc(C(=O)OCC(=O)N(CCC#N)c3ccc(F)cc3)nc2n1,-8.36% (inactive),–
COc1ccc(NS(=O)(=O)c2ccc(C)c(C(=O)NNC(=O)c3csc(N4CCOCC4)n3)c2)cc1,2.85% (inactive),–
O=C(CCl)Nc1cccc(CP(=O)(c2ccccc2)c2ccccc2)c1,–,3.26 µM (active)
COCCOC(=O)C1=C(C)NC(=O)NC1c1ccc(Cl)cc1 (stereo not given),-24.5% (inactive),–
Cc1ccc(S(=O)(=O)N2CCOCC2)cc1C(=O)Nc1ccccc1N1CCCC1,-26.6% (inactive),–
CSc1nnc(-c2ccc(C(F)(F)F)cn2)o1,20.6% (inactive),–
COc1cccc(Nc2ncccc2C(=O)O)c1,-0.267% (inactive),–
O=c1o[nH]c(-c2ccccc2)c1N=Nc1c(F)cccc1Cl,-4.76% (inactive),–
Cc1noc(C)c1NC(=O)Nc1ccc2c(c1)C(=O)N([C@H](C)CO)C[C@H](C)[C@@H](CN(C)C(=O)Nc1ccc(C(F)(F)F)cc1)O2,-8.79% (inactive),–
CC(NS(=O)(=O)c1ccccc1)c1n[nH]c(=S)n1-c1ccccc1 (stereo not given),2.51% (inactive),–

Compound,"activity change, negative = growth inhibition",Potency
CC1=C(c2ccc(C)cc2)S(=O)(=O)NC1=NCCCN1CCN(c2cc(C)ccc2C)CC1,–,4.61 µM (active)
CS(=O)(=O)N1CCCCC1c1cc(C(=O)NCc2ccccc2)no1 (stereo not given),15.2% (inactive),–
CCOC(=O)c1cc(-c2ccc(F)cc2)n(CC(=O)NCc2ccccn2)c1C,-28.4% (inactive),–
COc1ccccc1C(=O)NCc1nnc(SC(C)C(=O)Nc2nccs2)n1C (stereo not given),-3.89% (inactive),–
CCN1C(=NCC(C)C)N[C@@H](CCc2ccccc2)[C@H](C(=O)NCC(C)C)[C@H]1C,–,13 µM (active)
O=S(=O)(Nc1cccc(-c2ccc(N3CCOCC3)nn2)c1)c1ccc(Cl)c(Cl)c1,-3.47% (inactive),–
CCOC(=O)c1c(CN(C)C)n(-c2ccccc2)c2cc(Br)c(O)cc12,-18.9% (inactive),–
COCc1cc(=O)n2[nH]c(C)c(-c3ccccc3)c2n1,-2.85% (inactive),–
CCn1c(SCC(=O)N2CCCC2=O)nc2ccccc21,1.3% (inactive),–
C=CCN(CC=C)C(=O)COC(=O)c1n[nH]c2ccccc12,-1.43% (inactive),–
CCOC(=O)c1cc2c(=O)n3ccccc3nc2n(CC2CCCO2)c1=NC(=O)c1ccc(C(C)(C)C)cc1 (stereo not given),-1.11% (inactive),–
CCc1cc(=O)oc2c(C)c(OCC(=O)N3CC[C@@]4(O)CCCC[C@H]4C3)ccc12,-1.84% (inactive),–
COc1cc(-c2nnc(NC(=O)C3=COCCO3)o2)cc(OC)c1OC,-0.0683% (inactive),–
CCOC(=O)CN1C(C(=O)c2ccccc2)=C(OC(=O)C(C)(C)C)c2ccccc2S1(=O)=O,–,20.6 µM (active)
O=[N+]([O-])c1ccccc1Nc1ccc(O)cc1,-34.1% (inactive),–
O=C(NCC1Cc2cc(F)cc(-c3cnccn3)c2O1)C1COc2ccccc2O1 (stereo not given),16.4% (inactive),–
Cc1cccc(OCCC(=O)OCc2csc(CC(=O)Nc3ccccc3C)n2)c1,-16.9% (inactive),–
Cn1c(=O)c(Sc2ccc(Cl)cc2)c(O)c2ccccc21,5.09% (inactive),–
CCN(CC)C(CNC(=O)CSc1nnnn1-c1cccc(F)c1)c1ccco1 (stereo not given),-20% (inactive),–
CN1C/C(=C/c2cccs2)C(=O)/C(=C\c2cccs2)C1,-26.2% (inactive),–
COc1ccc(N2C(=O)C(Cc3ccccc3)NC2=S)cc1 (stereo not given),31.4% (inactive),–
O=C(Nc1cccc(C(F)(F)F)c1)c1ccc(N2CCNCC2)c([N+](=O)[O-])c1,–,14.6 µM (active)
Cc1ccc(CN2COc3cc(C)c4c(oc(=O)c5ccccc54)c3C2)cc1,-24% (inactive),–
CCc1ccc(NC(=O)CN2CCC(C(=O)c3ccc(OC)cc3)CC2)cc1,–,5.8 µM (active)
